Source: paper PMC4336329 (PLoS ONE, 2015)
In all, about 310,000 compounds went through this assay and about 14,000 (4.5%) showed an effect of 50% or more. The effect is printed as a negative number. The list comes from a sample in which strong results are over-represented; it also holds similar structures and randomly drawn compounds.

molecular target: human ether-à-go-go-related gene (hERG) potassium channel (human, UniProt Q12809); assay: primary screen, population patch clamp on CHO cells stably expressing hERG; higher = less effect of the substance
Sequence (Q12809 whole entry, looked up): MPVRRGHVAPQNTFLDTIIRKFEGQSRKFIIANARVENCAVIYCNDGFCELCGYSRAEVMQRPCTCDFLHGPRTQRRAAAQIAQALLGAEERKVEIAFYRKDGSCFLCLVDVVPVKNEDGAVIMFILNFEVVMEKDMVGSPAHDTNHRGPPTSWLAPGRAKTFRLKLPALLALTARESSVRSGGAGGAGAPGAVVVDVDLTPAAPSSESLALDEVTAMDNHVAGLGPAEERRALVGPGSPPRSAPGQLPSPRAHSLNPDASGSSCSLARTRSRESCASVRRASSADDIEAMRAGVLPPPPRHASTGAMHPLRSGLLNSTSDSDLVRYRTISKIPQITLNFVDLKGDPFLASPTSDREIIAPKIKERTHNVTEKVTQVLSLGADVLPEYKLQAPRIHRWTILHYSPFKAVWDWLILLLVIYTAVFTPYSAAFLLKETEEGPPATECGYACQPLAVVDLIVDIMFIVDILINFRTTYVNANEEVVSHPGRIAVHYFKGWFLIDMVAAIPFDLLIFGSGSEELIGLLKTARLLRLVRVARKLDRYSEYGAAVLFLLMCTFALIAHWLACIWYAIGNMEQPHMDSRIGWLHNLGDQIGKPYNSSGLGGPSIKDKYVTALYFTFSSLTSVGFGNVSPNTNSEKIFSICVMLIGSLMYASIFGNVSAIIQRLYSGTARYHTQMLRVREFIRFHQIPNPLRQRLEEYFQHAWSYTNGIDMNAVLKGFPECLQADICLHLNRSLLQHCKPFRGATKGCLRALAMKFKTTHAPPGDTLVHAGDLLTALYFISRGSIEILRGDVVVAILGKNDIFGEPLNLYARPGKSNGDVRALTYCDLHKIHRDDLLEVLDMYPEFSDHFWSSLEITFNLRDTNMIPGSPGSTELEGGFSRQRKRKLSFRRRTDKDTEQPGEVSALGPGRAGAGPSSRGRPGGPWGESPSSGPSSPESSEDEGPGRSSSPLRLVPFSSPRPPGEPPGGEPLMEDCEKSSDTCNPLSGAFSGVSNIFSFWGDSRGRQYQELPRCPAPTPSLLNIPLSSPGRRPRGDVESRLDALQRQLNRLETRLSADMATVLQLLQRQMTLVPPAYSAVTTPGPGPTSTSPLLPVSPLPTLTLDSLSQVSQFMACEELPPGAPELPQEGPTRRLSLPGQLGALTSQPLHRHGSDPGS
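Note: peak tail current of the secondary pulse compared with the same well before compound.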

Structure (SMILES) | hERG current change (%, negative = inhibition) at 10uM [%]
COc1ccc(C(CCN2CCCC(C)C2)c2c(OC)cc(OC)c3c(C)cc(=O)oc23)cc1 (stereo not shown) | -74.3
COc1ccc(NC(=O)c2ccc(S(=O)(=O)N3CCOCC3)o2)cc1 | 0.458
CS(=O)(=O)Nc1cccc(C2=NN(S(C)(=O)=O)C(c3ccccc3)C2)c1 (stereo not shown) | -30.9
COc1ccc(OCCCN2CCCC(C)C2)cc1 (stereo not shown) | -32
O=C(Nc1ccc(OC(F)(F)F)cc1)c1ccc(S(=O)(=O)N2CCOCC2)o1 | -53.7
CCOC(=O)NC(C(Cl)(Cl)Cl)S(=O)(=O)c1ccccc1 (stereo not shown) | -6.98
Cc1ccc(CNC(=O)CCCNC(=O)c2ccc(Cl)cc2)n1C | 2.05
COc1ccc(OC)c(C2=Nn3c(nnc3-c3ccncc3)SC2)c1 | -24.3
COc1ccc(C(C(=O)Nc2ccc(F)cc2)N(C(=O)Cn2nnc3ccccc32)C2CC2)cc1 (stereo not shown) | -45.6
O=C(O)c1ccccc1C(=O)c1ccc2c(c1)N(Cc1cccc(F)c1)C(=O)CO2 | -18.1
COc1ccc(C(CNC(=O)c2ccc(C)c(S(=O)(=O)Nc3ccccc3OC)c2)N2CCCC2)cc1 (stereo not shown) | -66.2
O=C(CN1CCN(c2ccccn2)CC1)NCc1cccs1 | -26.2
O=C(Nc1ccccn1)c1ccc(Cl)c(S(=O)(=O)N2CCCCCC2)c1 | -32.7
OCCOCCNc1ncnc2c1c(-c1ccccc1)cn2-c1ccccc1 | -50.6
CCOC(=O)c1cn2nc(Oc3ccc(C#N)cc3)ccc2n1 | -54.1
CCn1ncc([C@@H]2C[C@H]3CN(Cc4ccccc4C)C(=O)[C@]34CCCN24)c1C | 17.7
O=C(NC(Cc1ccccc1)C(=O)O)/C(=C/c1ccc([N+](=O)[O-])cc1)NC(=O)c1ccc(Br)o1 (stereo not shown) | 11.5
CCn1c(SCC(=O)N2CCCCC2C)nc2ccsc2c1=O (stereo not shown) | -11.5
N/C(=N\O)c1ccc(Oc2ccccc2Cl)c([N+](=O)[O-])c1 | -9.72
Cc1csc(Sc2nc3c(c(=O)[nH]c(=O)n3C)n2CCCc2ccccc2)n1 | 12.2
CCOc1ccc(N=Cc2c(O)c3ccccc3oc2=O)cc1 | 3.29

Structure (SMILES) | hERG current change (%, negative = inhibition) at 10uM [%]
Cn1cc(C(=O)c2ccc(Cl)cc2Cl)cc1C(=O)N/N=C(\N)COc1cccc(C(F)(F)F)c1 | -4.61
COc1ccc(-c2csc(N(CCCN(C)C)C(=O)c3ccc(F)cc3)n2)cc1.Cl | -58.1
COc1ccc(F)cc1CN1CCN(CC(=O)N2CCc3ccccc32)CC1 | -48.1
Cc1ccc(N2C(=O)N(CC(=O)Nc3cccc(Cl)c3)C(=O)C2C)cc1 (stereo not shown) | -14.9
Clc1ccc(CNc2ncccn2)cc1 | 13.5
CC(C)N1CCC(N2CCN(Cc3cc(F)ccc3-n3cccn3)CC2CCO)CC1 (stereo not shown) | -8.1
COc1cc(OC)c2c(C)cc(=O)oc2c1 | 15.4
Cc1ccc(CNC(=O)c2oc3ccc(S(=O)(=O)N4CCC5(CC4)OCCO5)cc3c2C)cc1 | -3.35
COc1cc(C(=O)OCCn2c(=O)c3c(ncn3CCN(C)C)n(C)c2=O)cc(OC)c1OC.Cl | -2.6
Oc1ccccc1-c1nc(N2CCCC2)c2ccccc2n1 | -13.2
O=C(c1ccc(F)cc1)N1CCCC(c2nc(-c3ccncc3)no2)C1 (stereo not shown) | -65.6
O=C(Nc1ccc2c(c1)OCO2)c1ccc(COc2ccc3c(c2)CCC3)o1 | 5.22
CCN1CCN(c2cc(C)c3cc(NC(=O)CCC(=O)Nc4ccc(OC)c(OC)c4)ccc3n2)CC1 | 4.85
Cc1nonc1NC(=O)CSc1nnc(-c2ccoc2C)n1-c1cccc(Cl)c1 | -77.9
CC(C)CN(CCCNC(=O)CN1C(=O)COc2ccc(S(=O)(=O)N3CCCC3)cc21)CC(C)C | -5.33
Cc1cccn(Cc2c(Cl)cccc2Cl)c1=O | -9.53
CC(C)(/C=N/O)/[N+]([O-])=C/c1ccccc1 | 20.1
CC(CN(C)Cc1ccccc1)OC(=O)c1cccs1.Cl (stereo not shown) | -10.5
CC(C)c1nnc(NC(=O)CC(C)c2ccccc2)s1 (stereo not shown) | 1.39
COc1ccc(OC)c(-n2nnnc2SCC(=O)NCCc2ccccc2)c1 | -20.3
CCc1cc2c(=O)n(Cc3ccco3)c(SCC(=O)NCC3CCCO3)nc2s1 (stereo not shown) | -70.2

Structure (SMILES) | hERG current change (%, negative = inhibition) at 10uM [%]
Cc1ccc(-c2nnc(N(C)C(=O)c3ccncc3)s2)cn1 | 1.62
COc1ccc(-c2cc(C)no2)cc1S(=O)(=O)N(C)c1cccc(C)c1 | -82.5
C/C(=N/NC(=O)c1ccc(Br)o1)C(C)C | -1.43
Cc1ccc(N=CC2=C(O)CC(c3ccccc3Cl)CC2=O)cc1 (stereo not shown) | -6.91
O=C(CN1CCN(S(=O)(=O)c2ccc(F)c(Cl)c2)CC1)N1CCc2ccccc21 | -34.7
COc1cc(NC(=O)c2ccccc2)c(OC)cc1NC(=O)CN1C(=O)NC2(CCCCC2C)C1=O (stereo not shown) | -49.8
Cc1ccc(OCCn2cnc3c2c(=O)n(C)c(=O)n3C)cc1 | 20
CCOC(=O)C1(CC2CCCCO2)CCN(Cc2ccc(OC)cc2F)CC1 (stereo not shown) | -54.8
COc1ccc(CNn2c(-c3cccc(C)c3)nc3ccccc3c2=O)cc1OC | -73.6
CCN(CC)S(=O)(=O)c1ccc(N2CCCCC2)c(C(=O)Nc2ccccc2N2CCOCC2)c1 | -51.1
CN(C)S(=O)(=O)n1cnc([C@H]2c3c(ncn3Cc3ccccc3)C[C@H]3COC(=O)[C@@H]32)c1 | -4.15
CCCC1=Nc2cc(C(=O)NCCN3CCOCC3)ccc2Sc2ccc(C)cc21 | -34.3
CS(=O)(=O)Nc1ccc(C(=O)Nc2ccccc2C(=O)NCc2ccco2)cc1 | -69.2
COc1ccc(C(=O)c2c3ccc([N+](=O)[O-])cc3[n+]([O-])n2CCC[NH3+])cc1.[Cl-] | -47.4
CC(=O)N1c2ccc(S(=O)(=O)N3CCCC3C(=O)Nc3cccc(F)c3)cc2CC1C (stereo not shown) | -32.8
CCC(=O)N1CCN(c2ccc(NC(=O)c3ccc4c(c3)OCO4)cc2)CC1 | -0.905
O=C(/N=C1\NC(=O)C(F)(C(F)(F)F)S1)NC1CCCCC1 (stereo not shown) | 13
CC1=CC(c2ccc(Cl)cc2)n2ncnc2N1 (stereo not shown) | -9.02
COc1ccc(OCC(O)Cn2c(Br)nc3c2c(=O)[nH]c(=O)n3C)cc1 (stereo not shown) | -12.6
